Assay results published in PubChem BioAssay (Tox21).
Inconclusive results are not listed. The source made the active and inactive calls. Unless noted, calls follow the shape of the dose curve; as a rule, active = well fitted curve in the direction sought with a large enough effect in the repeat runs; inconclusive = weak or mixed curves; inactive = no such curve, though single readings can be large; an effect the other way counts as inactive or inconclusive.

Legend:
[1] = target: Progesterone receptor (Homo sapiens) (UniProt P06401); test: qHTS assay to identify small molecule agonists of the progesterone receptor (PR) signaling pathway (AID 1346784; calls by dose curve; also: nearly all actives have a fitted effect of over 30% in size; also: potency is read from the fitted curve at half-maximal effect)
Sequence of Progesterone receptor (Homo sapiens) (P06401 whole entry, looked up): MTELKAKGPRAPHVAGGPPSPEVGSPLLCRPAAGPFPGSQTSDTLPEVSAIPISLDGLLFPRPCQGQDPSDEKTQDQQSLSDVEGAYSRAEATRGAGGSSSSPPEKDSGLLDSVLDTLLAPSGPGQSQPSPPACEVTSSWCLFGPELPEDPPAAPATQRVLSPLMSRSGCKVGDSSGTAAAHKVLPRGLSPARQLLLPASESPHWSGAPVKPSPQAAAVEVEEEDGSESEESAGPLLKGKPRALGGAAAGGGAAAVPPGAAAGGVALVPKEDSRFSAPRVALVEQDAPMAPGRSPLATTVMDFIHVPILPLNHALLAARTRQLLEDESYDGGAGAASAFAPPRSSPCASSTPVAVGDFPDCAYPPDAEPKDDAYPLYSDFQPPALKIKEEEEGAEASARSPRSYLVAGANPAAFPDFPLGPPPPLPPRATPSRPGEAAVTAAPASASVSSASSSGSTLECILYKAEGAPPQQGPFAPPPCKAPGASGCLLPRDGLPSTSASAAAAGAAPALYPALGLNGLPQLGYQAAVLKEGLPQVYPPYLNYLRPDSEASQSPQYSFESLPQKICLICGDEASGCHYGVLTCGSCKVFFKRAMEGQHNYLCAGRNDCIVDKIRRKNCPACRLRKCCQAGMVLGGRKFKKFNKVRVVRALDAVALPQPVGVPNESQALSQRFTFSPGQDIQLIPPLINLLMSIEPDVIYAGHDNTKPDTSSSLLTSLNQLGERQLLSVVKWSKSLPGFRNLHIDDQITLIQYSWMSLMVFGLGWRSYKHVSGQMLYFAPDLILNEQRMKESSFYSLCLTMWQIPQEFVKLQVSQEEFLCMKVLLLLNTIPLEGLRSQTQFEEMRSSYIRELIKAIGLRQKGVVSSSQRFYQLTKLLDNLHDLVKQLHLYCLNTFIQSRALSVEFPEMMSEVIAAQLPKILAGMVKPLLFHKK
Summary of the method: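 PR-UAS-bla HEK 293T cells carrying a UAS-driven beta-lactamase reporter were seeded in medium with 2% charcoal-stripped FBS, preincubated 6 hr at 37C, then exposed to compounds in DMSO for 16 hr; agonism was read by LiveBLAzer B/G FRET fluorescence.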

[2] = target: Progesterone receptor (Homo sapiens) (UniProt P06401); test: qHTS assay to identify small molecule antagonists of the progesterone receptor (PR) signaling pathway (AID 1346795; active = well fitted inhibition curve with a large enough effect in the signal ratio in the repeat runs, not every such curve was filed as active; the % refers to the signal ratio; also: potency is read from the fitted curve at half-maximal effect)
Summary of the method: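 PR-UAS-bla HEK293T cells carrying a UAS-driven beta-lactamase reporter were plated in medium with 2% charcoal-stripped FBS and rested 6 hr at 37C. Compounds were added with 1 nM R5020 (final) for 16 hr, then FRET substrate loaded 2 hr at room temperature.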

[3] = qHTS assay to identify small molecule antagonists of the progesterone receptor (PR) signaling pathway - cell viability counter screen (AID 1346798); also: nearly all actives have a fitted effect of over 50% in size; also: potency is read from the fitted curve at half-maximal effect; as to activity change, negative = cytotoxicity: series mostly up to about 92 µM
Summary of the method: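 PR-UAS-bla HEK293T cells in medium with 2% charcoal-stripped FBS were treated with compounds plus R5020 for 16 hr at 37C. Cell viability was then read by CellTiter-Glo luminescence after 30 min at room temperature in the same wells.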

[4] = qHTS assay to identify small molecule agonists of the progesterone receptor (PR) signaling pathway - cell viability counter screen (AID 1346799; calls by dose curve; also: nearly all actives have a fitted effect of over 45% in size; also: potency is read from the fitted curve at half-maximal effect)
Summary of the method: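 PR-UAS-bla HEK293T cells, 3,000 per well in medium with 2% charcoal-stripped FBS, were preincubated 6 hr at 37C, then exposed to compounds for 16 hr; viability was read as CellTiter-Glo luminescence after 30 min at room temperature.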

[5] = qHTS assay to identify small molecule antagonists of the TGF-beta/Smad signaling pathway - cell viability counter screen (AID 1346824); also: nearly all actives have a fitted effect of over 50% in size
Summary of the method: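 SBE-bla HEK 293T cells were plated overnight at 37 C, then given compounds in DMSO plus TGF-beta1 (added as 0.25 ng/mL solution) for 5 hr. After the bla read, CellTiter-Glo was added to the same wells and luminescence read after 30 min at room temperature.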

[6] = qHTS assay to identify small molecule agonists of the TGF-beta/Smad signaling pathway - cell viability counter screen (AID 1346829); also: top concentration of the series differs between compounds; nearly all actives have a fitted effect of over 45% in size
Summary of the method: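 Compound-treated SBE-bla HEK 293T cells (5 hr, 37 C) were assessed for viability with CellTiter-Glo in parallel with the reporter read.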

[7] = target: Thyrotropin-releasing hormone receptor (Homo sapiens) (UniProt P34981); test: qHTS assay to identify small molecule antagonists of the thyrotropin-releasing hormone receptor (TRHR) signaling pathway (AID 1346877; active = well fitted inhibition curve with a large enough effect in the repeat runs, not every such curve was filed as active; also: series mostly up to about 51 µM)
Sequence of Thyrotropin-releasing hormone receptor (Homo sapiens) (P34981 whole entry, looked up): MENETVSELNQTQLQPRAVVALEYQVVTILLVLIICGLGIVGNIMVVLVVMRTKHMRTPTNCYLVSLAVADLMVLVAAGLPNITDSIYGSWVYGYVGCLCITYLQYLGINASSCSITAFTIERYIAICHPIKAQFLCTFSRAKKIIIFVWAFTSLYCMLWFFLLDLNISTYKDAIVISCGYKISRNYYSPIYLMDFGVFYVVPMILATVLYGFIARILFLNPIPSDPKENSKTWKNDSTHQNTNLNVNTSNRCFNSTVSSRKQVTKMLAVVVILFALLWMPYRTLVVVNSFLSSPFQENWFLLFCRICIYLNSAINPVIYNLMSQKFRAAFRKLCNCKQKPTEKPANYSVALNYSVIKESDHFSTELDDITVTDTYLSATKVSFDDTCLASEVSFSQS
Summary of the method: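 TRHR-expressing HEK293 cells loaded with calcium dye for 2 h at 37 C; compounds pre-incubated 5 min at room temperature before TRH challenge at 1 nM final. Intracellular calcium fluorescence read kinetically for 3 min; 15 concentrations in triplicate.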

[8] = qHTS assay to identify small molecule agonists of the estrogen receptor alpha (ER-alpha) signaling pathway in the presence of an antagonist - cell viability counter screen (AID 1259386);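 also: cells exposed to compounds for 22 h at 37 °C before the viability read; nearly all actives have a fitted effect of over 30% in size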; also: potency is read from the fitted curve at half-maximal effect; as to activity change, negative = cytotoxicity: series mostly up to about 92 µM
Summary of the method: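 Cell viability in VM7Luc4E2 cells (endogenous full-length ER-alpha) measured by CellTiter-Fluor fluorescence in the same wells as the luciferase screen. Cells pre-cultured 5 days in charcoal-stripped serum, then treated 22 h with compounds at 15 concentrations plus 10.0nM ICI-182,780.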

[9] = qHTS assay to identify small molecule agonists of the TGF-beta/Smad signaling pathway (AID 1346859; active = well fitted activation curve with a large enough effect in the signal ratio in the repeat runs, not every such curve was filed as active; the % refers to the signal ratio; also: series mostly up to about 77 µM)
Summary of the method: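 HEK 293T cells stably carrying a beta-lactamase reporter driven by the Smad binding element were seeded overnight, exposed to DMSO-dissolved compounds for 5 hr at 37 C, 5% CO2, then loaded with FRET substrate for 2 hr at room temperature.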
% is scaled to controls: 0 for no effect and ±100 for the full control effect.

O=C(O)CCc1nc2ccccc2[nH]1
inactive: Potency [1] | Potency [2] | Potency [3] | Potency [4] | outcome [5] | outcome [6] | outcome [7]

CC(CC(C#N)(c1ccccc1)C(C)C)N(C)C (stereo not drawn)
inactive: Potency [8] | Potency [1] | Potency [2] | outcome [6]

O=C(O)c1cccnc1Nc1cccc(C(F)(F)F)c1
inactive: Potency [8] | Potency [1] | outcome [5] | outcome [6] | outcome [9] | outcome [7]

Clc1cccc(C(c2ccc3nc[nH]c3c2)n2ccnc2)c1 (stereo not drawn)
inactive: Potency [8] | Potency [1] | Potency [2] | outcome [5] | outcome [6] | outcome [9] | outcome [7]

C1=COCCC1
inactive: Potency [8] | Potency [1] | Potency [2] | outcome [5] | outcome [6] | outcome [9] | outcome [7]

CCC(=O)O[C@]1(C(=O)COC)[C@@H](C)C[C@H]2[C@@H]3CCC4=CC(=O)C=C[C@]4(C)C3(F)[C@@H](O)C[C@@]21C (stereo partly drawn)
active: Potency [1] 0.376 µM
inactive: Potency [8] | Potency [2] | Potency [3] | outcome [5] | outcome [6]

S=c1[nH][nH]c(=S)s1
inactive: Potency [8] | Potency [1] | Potency [2] | Potency [3] | Potency [4] | outcome [5] | outcome [6] | outcome [9] | outcome [7]

c1ccc(CN(Cc2ccccc2)Cc2ccccc2)cc1
inactive: Potency [8] | Potency [1] | Potency [3] | Potency [4] | outcome [5] | outcome [6] | outcome [7]

O=C1c2ccccc2C(=O)c2c1ccc(O)c2O
inactive: Potency [1] | Potency [2] | Potency [3] | outcome [5] | outcome [6] | outcome [9]
active: Potency [8] 26.6 µM

Nc1nc(Cl)nc2c1ncn2[C@H]1C[C@H](O)[C@@H](CO)O1
inactive: Potency [8] | Potency [1] | Potency [2] | outcome [6] | outcome [7]

O=C(O)c1cc(C(=O)O)c(C(=O)O)cc1C(=O)O
inactive: Potency [8] | Potency [1] | Potency [2] | Potency [3] | outcome [5] | outcome [6] | outcome [9]

CC(=O)Nc1cccc(N)c1
inactive: Potency [8] | Potency [1] | Potency [2] | Potency [3] | Potency [4] | outcome [5] | outcome [6] | outcome [9] | outcome [7]

CCCc1nc(C)c2c(=O)[nH]c(-c3cc(S(=O)(=O)N4CCN(CC)CC4)ccc3OCC)nn12
inactive: Potency [8] | Potency [1] | Potency [2] | outcome [5] | outcome [6] | outcome [9]

CCc1cnc(C(=O)O)c(C(=O)O)c1
inactive: Potency [8] | Potency [1] | Potency [2] | Potency [3] | Potency [4] | outcome [5] | outcome [6] | outcome [7]

C=CC(C)(O)CC/C=C(/C)CCC=C(C)C (stereo not drawn)
inactive: Potency [8] | Potency [1] | Potency [2] | Potency [3] | Potency [4] | outcome [5] | outcome [6] | outcome [9] | outcome [7]

COc1ccc(C(=O)c2ccc(C)cc2)c(O)c1
inactive: Potency [8] | Potency [1] | Potency [3] | outcome [6] | outcome [7]
active: Potency [2] 19.5 µM

Nc1ccccc1Nc1ccccc1
inactive: Potency [1] | Potency [4] | outcome [5] | outcome [6] | outcome [9] | outcome [7]

CCC(=O)O[C@@H]1C[C@H]2CC[C@]1(C)C2(C)C
inactive: Potency [8] | Potency [1] | Potency [2] | Potency [3] | Potency [4] | outcome [6] | outcome [9] | outcome [7]

c1ccc(-c2ccc(-c3ccccc3)cc2)cc1
inactive: activity change, negative = cytotoxicity [8] 0.383% [at 19 µM] | activity change, negative = cytotoxicity [3] 3.71% [at 18.9 µM] | activity change, negative = cytotoxicity [4] 0% [at 19 µM] | viability change, negative = cytotoxic [5] -15.2% [at 15.8 µM] | activity change, negative = cytotoxicity [6] -3.25% [at 15.8 µM] | activation [9] 0.211% [at 15.8 µM] | activity, negative = inhibition [7] -0.349% [at 10.5 µM]

CCC(C(=O)O)c1ccc(N2Cc3ccccc3C2=O)cc1 (stereo not drawn)
inactive: Potency [8] | Potency [1] | Potency [2] | Potency [3] | Potency [4] | outcome [5] | outcome [6] | outcome [7]

CCOCCn1c(N2CCCN(C)CC2)nc2ccccc21
inactive: Potency [8] | Potency [1] | Potency [2] | Potency [3] | outcome [5] | outcome [6] | outcome [9] | outcome [7]

Cc1ccc(NC(=O)c2ccc(CN3CCN(C)CC3)cc2)cc1Nc1nccc(-c2cccnc2)n1
inactive: Potency [3] | outcome [5] | outcome [6]

CC[C@H](NC(C)C)[C@H](O)c1ccc(O)c2[nH]c(=O)ccc12
inactive: Potency [8] | Potency [1] | Potency [2] | Potency [3] | outcome [5] | outcome [6] | outcome [9] | outcome [7]

O=C(Nc1ccc2c(c1)Cc1ccccc1-2)C(F)(F)F
active: Potency [2] 4.33 µM
inactive: Potency [8] | Potency [1] | outcome [5] | outcome [6] | outcome [9] | outcome [7]

CO[C@@H]1[C@@H](O[C@@H]2O[C@H](C)[C@@H](O[C@H]3C[C@@](C)(O)[C@@H](O)[C@H](C)O3)[C@H](N(C)C)[C@H]2O)[C@@H](CC=O)C[C@@H](C)[C@@H](O[C@@H]2CC[C@H](N(C)C)[C@@H](C)O2)/C=C/C=C/C[C@@H](C)OC(=O)C[C@H]1OC(C)=O
inactive: Potency [8] | outcome [5] | outcome [6] | outcome [9] | outcome [7]

C(/C=C/C=C/Nc1ccccc1)=Nc1ccccc1
inactive: Potency [8] | Potency [1] | Potency [2] | Potency [3] | outcome [6] | outcome [7]

CC(=O)CC/C=C(\C)CC/C=C(\C)CC/C=C(\C)CCC=C(C)C
inactive: Potency [8] | Potency [1] | Potency [2] | Potency [3] | Potency [4] | outcome [6] | outcome [9]

CC1=C(C)C(=O)C(C(CCCCCC(=O)O)c2ccccc2)=C(C)C1=O (stereo not drawn)
inactive: Potency [8] | Potency [1] | Potency [2] | Potency [3] | Potency [4] | outcome [5] | outcome [6] | outcome [7]

CC/C=C/CCO
active: Potency [3] 31.2 µM | Potency [4] 19.7 µM
inactive: Potency [8] | Potency [1] | Potency [2] | outcome [5] | outcome [6] | outcome [9] | outcome [7]

C=CCCC
inactive: Potency [8] | Potency [1] | Potency [2] | Potency [4] | outcome [5] | outcome [6] | outcome [9] | outcome [7]
